Measured values taken from PubChem BioAssay (NCATS).
Results filed as inconclusive are left out. Entries that show only a call come without a potency. Values without a mark were called inactive. Activity calls are given as the source filed them. Calls follow the shape of the dose curve; as a rule, active = well fitted curve in the direction sought with a large enough effect; inconclusive = small, poorly fitted or top-dose-only effect, or another doubt; inactive = no such curve, though single readings can be large; an effect the other way counts as inactive or inconclusive.

Columns and labels:
[1] = molecular target: Cellular tumor antigen p53 (Homo sapiens) (UniProt P04637); assay: Primary qHTS for small molecule compounds that upregulate eGFP-tagged delta133p53alpha (in N-terminal) cells. (AID 2060322); conditions: NCI-H358 eGFP-delta133p53alpha fluorescence, 24 h; activation: hits give high values; also: nearly all actives have a fitted effect of over 75% in size; also: potency is read from the fitted curve at half-maximal effect
Procedure, shortened: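 NCI-H358 cells pre-induced 24 h with 10 ng/ml doxycycline to express N-terminal eGFP-delta133p53alpha, then dosed 24 h at 37C without doxycycline; fixed, Hoechst-stained, GFP intensity by laser scanning cytometry, normalized to DMSO (0%) and 57.5 uM 5-azacytidine (100%).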

[2] = molecular target: Aldehyde dehydrogenase, mitochondrial (Homo sapiens) (UniProt P05091); assay: qHTS for Inhibitors of the Aldehyde Dehydrogenase Family (ALDH2) Primary screen (AID 2061308); conditions: ALDH2 enzyme inhibition qHTS, 1536-well; series mostly up to 56 µM; also: nearly all actives have a fitted effect of over 55% in size
[3] = molecular target: Retinaldehyde dehydrogenase 3 (Homo sapiens) (UniProt P47895); assay: qHTS for Inhibitors of the Aldehyde Dehydrogenase Family (ALDH1A3) Primary screen (AID 2061315); conditions: ALDH inhibition qHTS; series mostly up to 56 µM

Chain of Cellular tumor antigen p53 (Homo sapiens) (P04637 whole entry, looked up): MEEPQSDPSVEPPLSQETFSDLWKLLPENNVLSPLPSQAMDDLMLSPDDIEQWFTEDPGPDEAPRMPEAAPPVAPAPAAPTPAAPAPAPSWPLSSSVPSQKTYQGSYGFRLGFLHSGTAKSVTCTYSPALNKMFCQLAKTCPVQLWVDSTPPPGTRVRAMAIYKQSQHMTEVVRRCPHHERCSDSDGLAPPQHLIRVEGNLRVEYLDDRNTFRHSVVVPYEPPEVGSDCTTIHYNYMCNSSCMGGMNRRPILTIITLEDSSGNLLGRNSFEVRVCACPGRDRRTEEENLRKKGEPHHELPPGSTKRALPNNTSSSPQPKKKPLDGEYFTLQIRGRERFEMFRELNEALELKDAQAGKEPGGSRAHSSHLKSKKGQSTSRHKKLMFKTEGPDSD

| SMILES | activation [1] [%] | Potency [2] | Potency [3] | Potency [1] |
| --- | --- | --- | --- | --- |
| CC(=O)OCC(Cc1ccccc1)NC(=O)C(Cc1ccccc1)NC(=O)c1ccccc1 (stereo not given) | -13 | inactive | inactive |  |
| COc1cc2ncnc(Nc3ccc(F)c(Cl)c3)c2cc1OCCCN1CCOCC1 | -5.67 | inactive | inactive |  |
| CSCC1OC(n2cnc3c(=O)[nH]cnc32)C(O)C1O (stereo not given) | -8.4 | inactive | inactive |  |
| CN(C)CC1CCn2c(c(C3=C(c4cn(C)c5ccccc45)C(=O)NC3=O)c3ccccc32)C1 (stereo not given) |  | inactive | inactive | 34.3 µM (active) |
| COc1cc(Cc2cnc(N)nc2N)c(C(C)C)cc1OC | -15.2 | inactive | inactive |  |
